Measurements published in PubChem BioAssay (NCATS).
Results filed as inconclusive are left out. Calls of active or inactive are those of the source. Unless noted, calls follow the shape of the dose curve; as a rule, active = well fitted curve in the direction sought with a large enough effect; inconclusive = small, poorly fitted or top-dose-only effect, or another doubt; inactive = no such curve, though single readings can be large; an effect the other way counts as inactive or inconclusive.

Assays:
[1] = target: ATP-dependent 6-phosphofructokinase (Trypanosoma brucei brucei) (UniProt O15648); experiment: qHTS Assay to Find Inhibitors of T. brucei phosphofructokinase: hit validation (AID 492961);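 also: luminescence reports ADP formed as PFK phosphorylates fructose-6-phosphate with ATP; % is scaled to controls: 0 for no effect and ±100 for the full control effect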
Chain of ATP-dependent 6-phosphofructokinase (Trypanosoma brucei brucei) (O15648 whole entry, looked up): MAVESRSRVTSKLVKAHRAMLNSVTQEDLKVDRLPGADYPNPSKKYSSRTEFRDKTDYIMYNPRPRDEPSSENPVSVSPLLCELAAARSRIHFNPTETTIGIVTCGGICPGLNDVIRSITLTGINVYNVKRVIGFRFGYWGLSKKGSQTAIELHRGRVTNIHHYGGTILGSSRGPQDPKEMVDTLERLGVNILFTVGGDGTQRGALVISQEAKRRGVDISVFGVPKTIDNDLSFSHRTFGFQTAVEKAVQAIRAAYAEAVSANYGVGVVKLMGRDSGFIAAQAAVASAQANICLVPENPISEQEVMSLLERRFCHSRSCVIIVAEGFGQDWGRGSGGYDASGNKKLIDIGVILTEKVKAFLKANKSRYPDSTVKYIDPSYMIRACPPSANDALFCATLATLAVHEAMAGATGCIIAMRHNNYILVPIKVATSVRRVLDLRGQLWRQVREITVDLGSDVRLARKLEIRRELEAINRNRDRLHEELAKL
Outline: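 Reaction: 0.1 M triethanolamine pH 8.0, 5 mM MgCl2, F6P 0.5 mM, ATP 0.1 mM, PFK 1.25 nM, 45 min RT. Read-out: ADP-Glo luminescence. Analysis: concentration-response fits, classed by r2 and efficacy.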

[2] = target: Luciferin 4-monooxygenase (Photinus pyralis) (UniProt P08659); experiment: Biochemical firefly luciferase enzyme assay for NPC (AID 624030);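 also: purified P. pyralis luciferase at 10 nM with luciferin and ATP substrate; 0% = DMSO and -100% = full luciferase inhibition by PTC124 control; nearly all actives have a fitted effect of over 70% in size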
Chain of Luciferin 4-monooxygenase (Photinus pyralis) (P08659 whole entry, looked up): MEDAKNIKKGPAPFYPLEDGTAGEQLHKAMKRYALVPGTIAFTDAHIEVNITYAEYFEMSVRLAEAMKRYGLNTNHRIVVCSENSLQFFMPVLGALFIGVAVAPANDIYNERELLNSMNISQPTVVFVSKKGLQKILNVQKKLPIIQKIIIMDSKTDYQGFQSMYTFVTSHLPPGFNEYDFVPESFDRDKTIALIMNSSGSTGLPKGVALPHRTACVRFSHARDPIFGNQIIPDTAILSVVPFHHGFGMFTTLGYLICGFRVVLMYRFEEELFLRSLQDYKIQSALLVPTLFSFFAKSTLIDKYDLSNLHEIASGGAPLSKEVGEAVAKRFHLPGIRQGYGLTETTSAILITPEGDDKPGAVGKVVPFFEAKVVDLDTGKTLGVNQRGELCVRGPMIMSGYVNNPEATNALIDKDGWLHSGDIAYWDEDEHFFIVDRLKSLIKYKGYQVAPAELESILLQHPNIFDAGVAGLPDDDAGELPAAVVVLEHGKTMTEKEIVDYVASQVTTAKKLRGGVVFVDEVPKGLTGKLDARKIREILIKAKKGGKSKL
Outline: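 Counter-screen for direct inhibition of the luciferase enzyme by approved-drug library compounds, run at 10 nM enzyme in 50 mM Tris acetate (final). Luminescence was read within 5 min of enzyme-buffer addition and normalized to PTC124 versus DMSO (0%).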

[3] = S16 Schwann cell viability assay (CellTiter-Glo assay) (AID 624031);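 also: cellular ATP luminescence as a viability measure; plate controls were DMSO-treated cells for no effect and cell-free wells for full effect; nearly all actives have a fitted effect of over 70% in size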
Outline: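 CellTiter-Glo ATP luminescence counter-screen in untransfected S16 rat Schwann cells, 24h compound exposure at 37 degree Celsius after overnight seeding (500-750 cells/well); response scaled between cell-free wells and DMSO (0% activity), curves classed by r2 and magnitude.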

[4] = S16 Schwann cell PMP22 intronic element beta-lactamase assay (AID 624044; calls by dose curve;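 also: 0% = DMSO and -100% = potassium clavulanate positive control; nearly all actives have a fitted effect of over 15% in size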)
Outline: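 Beta-lactamase reporter under a PMP22 intronic regulatory element in stable S16 rat Schwann cells; 24 h compound exposure. 460 nm blue signal normalized between DMSO (0%) and potassium clavulanate, with 535 nm FRET tracking viability; curves classed by r2 and response.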

[5] = system: Zika virus NS2B-NS3 protease; experiment: Primary screen GU AMC qHTS for Zika virus inhibitors (AID 1347154);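 also: 0% = no-inhibitor control and -100% = no-enzyme control; nearly all actives have a fitted effect of over 70% in size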
Outline: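 Unlinked Zika NS2B hydrophilic domain/NS3 protease domain noncovalent complex (25 nM final) in 10 mM Tris-HCl pH 8.0, 0.01% Tween 20, with AMC peptide substrate. Fluorescence (ex 340, em 450 nm) change over 15 min, room temperature; percent inhibition fitted to 4-parameter Hill equation.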

[6] = Primary qHTS for small molecule stabilizers of the endoplasmic reticulum resident proteome: Secreted ER Calcium Modulated Protein (SERCaMP) assay (AID 1508630); also: % is scaled to controls: 0 for no effect and ±100 for the full control effect
Outline: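 The SH-SY5Y reporter protocol was run at 3 concentrations up to 38.3 uM (primary) or 11 concentrations (follow-up): 16 h compound, 100 nM thapsigargin for 4 h, then extracellular luciferase luminescence.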

[7] = qHTS profiling for inhibitors of Plasmodium falciparum proliferation (AID 504749);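 also: 0% = DMSO vehicle and full inhibition = artemisinin control; nearly all actives have a fitted effect of over 60% in size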; conditions: P. falciparum in erythrocytes, SYBR Green DNA, 72 h, at 28.7 µM (top of the series)
Outline: (§1)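 Quantitative HTS: compounds pinned into medium, infected erythrocytes added (0.3% parasitemia, 2.5% hematocrit), 72 h culture at 37 C under 5% CO2. Saponin/Triton lysis with SYBR Green I, overnight RT, then fluorescence read.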

3D7 = experiment: as above; conditions: P. falciparum in erythrocytes, SYBR Green DNA, 72 h; series mostly up to 28.7 µM
Outline: as §1

7G8 = experiment: as above; conditions: P. falciparum in erythrocytes, SYBR Green DNA, 72 h; series mostly up to 28.7 µM
Outline: as §1

AA1029 = experiment: as above; conditions: P. falciparum in erythrocytes, SYBR Green DNA, 72 h; series mostly up to 28.7 µM
Outline: as §1

AS120 = experiment: as above; conditions: P. falciparum in erythrocytes, SYBR Green DNA, 72 h; series mostly up to 28.7 µM
Outline: as §1

ATS189 = experiment: as above; conditions: P. falciparum in erythrocytes, SYBR Green DNA, 72 h; series mostly up to 28.7 µM
Outline: as §1

ATS95 = experiment: as above; conditions: P. falciparum in erythrocytes, SYBR Green DNA, 72 h; series mostly up to 28.7 µM
Outline: as §1

C2A = experiment: as above; conditions: P. falciparum in erythrocytes, SYBR Green DNA, 72 h; series mostly up to 28.7 µM
Outline: as §1

CP185 = experiment: as above; conditions: P. falciparum in erythrocytes, SYBR Green DNA, 72 h; series mostly up to 28.7 µM
Outline: as §1

CP191 = experiment: as above; conditions: P. falciparum in erythrocytes, SYBR Green DNA, 72 h; series mostly up to 28.7 µM
Outline: as §1

CP194 = experiment: as above; conditions: P. falciparum in erythrocytes, SYBR Green DNA, 72 h; series mostly up to 28.7 µM
Outline: as §1

CP201 = experiment: as above; conditions: P. falciparum in erythrocytes, SYBR Green DNA, 72 h; series mostly up to 28.7 µM
Outline: as §1

CP203 = experiment: as above; conditions: P. falciparum in erythrocytes, SYBR Green DNA, 72 h; series mostly up to 28.7 µM
Outline: as §1

CP211 = experiment: as above; conditions: P. falciparum in erythrocytes, SYBR Green DNA, 72 h; series mostly up to 28.7 µM
Outline: as §1

CP215 = experiment: as above; conditions: P. falciparum in erythrocytes, SYBR Green DNA, 72 h; series mostly up to 28.7 µM
Outline: as §1

CP217 = experiment: as above; conditions: P. falciparum in erythrocytes, SYBR Green DNA, 72 h; series mostly up to 28.7 µM
Outline: as §1

CP237 = experiment: as above; conditions: P. falciparum in erythrocytes, SYBR Green DNA, 72 h; series mostly up to 28.7 µM
Outline: as §1

CP238 = experiment: as above; conditions: P. falciparum in erythrocytes, SYBR Green DNA, 72 h; series mostly up to 28.7 µM
Outline: as §1

CP247 = experiment: as above; conditions: P. falciparum in erythrocytes, SYBR Green DNA, 72 h; series mostly up to 28.7 µM
Outline: as §1

CP250 = experiment: as above; conditions: P. falciparum in erythrocytes, SYBR Green DNA, 72 h; series mostly up to 28.7 µM
Outline: as §1

CP252 = experiment: as above; conditions: P. falciparum in erythrocytes, SYBR Green DNA, 72 h; series mostly up to 28.7 µM
Outline: as §1

CP256 = experiment: as above; conditions: P. falciparum in erythrocytes, SYBR Green DNA, 72 h; series mostly up to 28.7 µM
Outline: as §1

CP260 = experiment: as above; conditions: P. falciparum in erythrocytes, SYBR Green DNA, 72 h; series mostly up to 28.7 µM
Outline: as §1

CP262 = experiment: as above; conditions: P. falciparum in erythrocytes, SYBR Green DNA, 72 h; series mostly up to 28.7 µM
Outline: as §1

CP265 = experiment: as above; conditions: P. falciparum in erythrocytes, SYBR Green DNA, 72 h; series mostly up to 28.7 µM
Outline: as §1

CP266 = experiment: as above; conditions: P. falciparum in erythrocytes, SYBR Green DNA, 72 h; series mostly up to 28.7 µM
Outline: as §1

CP268 = experiment: as above; conditions: P. falciparum in erythrocytes, SYBR Green DNA, 72 h; series mostly up to 28.7 µM
Outline: as §1

CP269 = experiment: as above; conditions: P. falciparum in erythrocytes, SYBR Green DNA, 72 h; series mostly up to 28.7 µM
Outline: as §1

CP286 = experiment: as above; conditions: P. falciparum in erythrocytes, SYBR Green DNA, 72 h; series mostly up to 28.7 µM
Outline: as §1

CP291 = experiment: as above; conditions: P. falciparum in erythrocytes, SYBR Green DNA, 72 h; series mostly up to 28.7 µM
Outline: as §1

CP305 = experiment: as above; conditions: P. falciparum in erythrocytes, SYBR Green DNA, 72 h; series mostly up to 28.7 µM
Outline: as §1

CP315 = experiment: as above; conditions: P. falciparum in erythrocytes, SYBR Green DNA, 72 h; series mostly up to 28.7 µM
Outline: as §1

CP325 = experiment: as above; conditions: P. falciparum in erythrocytes, SYBR Green DNA, 72 h; series mostly up to 28.7 µM
Outline: as §1

CP329 = experiment: as above; conditions: P. falciparum in erythrocytes, SYBR Green DNA, 72 h; series mostly up to 28.7 µM
Outline: as §1

CP335 = experiment: as above; conditions: P. falciparum in erythrocytes, SYBR Green DNA, 72 h; series mostly up to 28.7 µM
Outline: as §1

DFO2036 = experiment: as above; conditions: P. falciparum in erythrocytes, SYBR Green DNA, 72 h; series mostly up to 28.7 µM
Outline: as §1

DIV14 = experiment: as above; conditions: P. falciparum in erythrocytes, SYBR Green DNA, 72 h; series mostly up to 28.7 µM
Outline: as §1

DIV17 = experiment: as above; conditions: P. falciparum in erythrocytes, SYBR Green DNA, 72 h; series mostly up to 28.7 µM
Outline: as §1

DIV30 = experiment: as above; conditions: P. falciparum in erythrocytes, SYBR Green DNA, 72 h; series mostly up to 28.7 µM
Outline: as §1

Dd2 = experiment: as above; conditions: P. falciparum in erythrocytes, SYBR Green DNA, 72 h; series mostly up to 28.7 µM
Outline: as §1

ECU = experiment: as above; conditions: P. falciparum in erythrocytes, SYBR Green DNA, 72 h; series mostly up to 28.7 µM
Outline: as §1

FAB9 = experiment: as above; conditions: P. falciparum in erythrocytes, SYBR Green DNA, 72 h; series mostly up to 28.7 µM
Outline: as §1

GB4 = experiment: as above; conditions: P. falciparum in erythrocytes, SYBR Green DNA, 72 h; series mostly up to 28.7 µM
Outline: as §1

HB3 = experiment: as above; conditions: P. falciparum in erythrocytes, SYBR Green DNA, 72 h; series mostly up to 28.7 µM
Outline: as §1

ICS = experiment: as above; conditions: P. falciparum in erythrocytes, SYBR Green DNA, 72 h; series mostly up to 28.7 µM
Outline: as §1

JCK = experiment: as above; conditions: P. falciparum in erythrocytes, SYBR Green DNA, 72 h; series mostly up to 28.7 µM
Outline: as §1

N140 = experiment: as above; conditions: P. falciparum in erythrocytes, SYBR Green DNA, 72 h; series mostly up to 28.7 µM
Outline: as §1

P93_24 = experiment: as above; conditions: P. falciparum in erythrocytes, SYBR Green DNA, 72 h; series mostly up to 28.7 µM
Outline: as §1

P94_40 = experiment: as above; conditions: P. falciparum in erythrocytes, SYBR Green DNA, 72 h; series mostly up to 28.7 µM
Outline: as §1

PAD = experiment: as above; conditions: P. falciparum in erythrocytes, SYBR Green DNA, 72 h; series mostly up to 28.7 µM
Outline: as §1

PC15 = experiment: as above; conditions: P. falciparum in erythrocytes, SYBR Green DNA, 72 h; series mostly up to 28.7 µM
Outline: as §1

PC26 = experiment: as above; conditions: P. falciparum in erythrocytes, SYBR Green DNA, 72 h; series mostly up to 28.7 µM
Outline: as §1

PC49 = experiment: as above; conditions: P. falciparum in erythrocytes, SYBR Green DNA, 72 h; series mostly up to 28.7 µM
Outline: as §1

SC27B = experiment: as above; conditions: P. falciparum in erythrocytes, SYBR Green DNA, 72 h; series mostly up to 28.7 µM
Outline: as §1

TAB109 = experiment: as above; conditions: P. falciparum in erythrocytes, SYBR Green DNA, 72 h; series mostly up to 28.7 µM
Outline: as §1

TAB113 = experiment: as above; conditions: P. falciparum in erythrocytes, SYBR Green DNA, 72 h; series mostly up to 28.7 µM
Outline: as §1

TAB165 = experiment: as above; conditions: P. falciparum in erythrocytes, SYBR Green DNA, 72 h; series mostly up to 28.7 µM
Outline: as §1

C/C=C1\C2C=C(C)CC1(N)c1ccc(=O)[nH]c1C2 (centres undefined)
inactive: outcome [1] | Potency [2] | outcome [3] | Potency [4] | Potency [5] | Potency [6] | activity, negative = inhibition ([7]; parasite line A) -3.71% | activity, negative = inhibition ([7]; parasite line B) 0.727% | Potency (3D7) | Potency (7G8) | Potency (AA1029) | Potency (AS120) | Potency (ATS189) | Potency (ATS95) | Potency (C2A) | Potency (CP185) | Potency (CP191) | Potency (CP194) | Potency (CP201) | Potency (CP203) | Potency (CP211) | Potency (CP215) | Potency (CP217) | Potency (CP237) | Potency (CP238) | Potency (CP247) | Potency (CP250) | Potency (CP252) | Potency (CP256) | Potency (CP260) | Potency (CP262) | Potency (CP265) | Potency (CP266) | Potency (CP268) | Potency (CP269) | Potency (CP286) | Potency (CP291) | Potency (CP305) | Potency (CP315) | Potency (CP325) | Potency (CP329) | Potency (CP335) | Potency (DFO2036) | Potency (DIV14) | Potency (DIV17) | Potency (DIV30) | Potency (Dd2) | Potency (ECU) | Potency (FAB9) | Potency (GB4) | Potency (HB3) | Potency (ICS) | Potency (JCK) | Potency (N140) | Potency (P93_24) | Potency (P94_40) | Potency (PAD) | Potency (PC15) | Potency (PC26) | Potency (PC49) | Potency (SC27B) | Potency (TAB109) | Potency (TAB113) | Potency (TAB165)
